Test results from PubChem BioAssay AID1345085 (National Center for Advancing Translational Sciences (NCATS), 2018).
Records with an inconclusive call do not appear. Unmarked numbers belong to inactive results. Calls of active or inactive are those of the source. Calls come from the whole dose curve; as a rule, active = well fitted cell-killing curve with a large enough effect; inconclusive = small, poorly fitted or top-dose-only effect, or effect the other way; inactive = no such curve, though single readings can be large or run the other way.

Test system: C33A
Test: Confirmatory qHTS for gynecologic anti-cancer compounds from libraries of approved drugs and bioactive compounds; note: nearly all actives have a fitted effect of over 55% in size
Settings: gynecologic cancer cell panel viability, ATPlite luminescence, 48 h; series mostly up to 57.6 µM; activity change, negative = viability loss: at the top concentration
Outline: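 Seeding 1,000 cells per well preceded overnight (16 h) attachment, after which 48 h drug treatment across 57.5 uM–0.977 nM (11 points) was applied. Remaining cellular ATP, detected by ATPlite luminescence, defined IC50.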
% is set by controls: 0 for no effect and ±100 for the full control effect; potency is the fitted concentration of half-maximal effect.

Structure (SMILES)	Potency	activity change, negative = viability loss [%]
CC1=C(CO)C(=O)O[C@@H]([C@@H](C)[C@H]2CC[C@H]3[C@@H]4C[C@H]5O[C@]56[C@@H](O)C=CC(=O)[C@]6(C)[C@H]4CC[C@]23C)C1	2110 nM (active)	–
Cc1ccc(C(=O)N(CCCN)C(c2nc3cc(Cl)ccc3c(=O)n2Cc2ccccc2)C(C)C)cc1 (stereo not drawn)	485 nM (active)	–
Nc1ncnc2c1ncn2[C@@H]1O[C@H](CO)C[C@H]1O	–	19.3
CN1C2CCC1CC(OC(=O)[C@H](CO)c1ccccc1)C2 (stereo partly drawn)	–	1.35
CCN1CCN(Cc2ccc(Nc3ncc(F)c(-c4cc(F)c5nc(C)n(C(C)C)c5c4)n3)nc2)CC1	–	-25.7
CN(C)C(CCOc1cccc2ccccc12)c1ccccc1 (stereo not drawn)	–	-9.64
Cc1cc(C2CCCCC2)n(O)c(=O)c1	7030 nM (active)	–
CN(C)CC/C=C1\c2ccccc2COc2ccccc21	–	8.58
O=C1N(c2ccccc2)c2ccccc2C1(Cc1ccncc1)Cc1ccncc1	–	6.9
CCCS(=O)c1ccc2nc(NC(=O)OC)[nH]c2c1 (stereo not drawn)	–	-5.48
CCCC(Nc1nc(-c2ccc(NC(=O)NCC)c(OC)c2)ncc1C)c1cccnc1 (stereo not drawn)	153 nM (active)	–
FC(F)(F)c1ccc(/C=C/c2nc(COc3ccc(CCCCn4ccnn4)cc3)co2)cc1	–	-29.5
O=C(CCCCCCNC(=O)c1cnc(N(c2ccccc2)c2ccccc2)nc1)NO	10900 nM (active)	–
Cc1ccc(C(=O)N(CCCN)C(c2oc3cc(Cl)ccc3c(=O)c2Cc2ccccc2)C(C)C)cc1 (stereo not drawn)	769 nM (active)	–
COc1cccc2c1C(=O)c1c(O)c3c(c(O)c1C2=O)C[C@@](O)(C(=O)CO)C[C@@H]3O[C@H]1C[C@H](N)[C@H](O)[C@H](C)O1	1220 nM (active)	–
O=C(Nc1cn[nH]c1-c1nc2ccc(CN3CCOCC3)cc2[nH]1)NC1CC1	13700 nM (active)	–
Nc1ccccc1NC(=O)c1ccc(CNc2nccc(-c3cccnc3)n2)cc1	3060 nM (active)	–
COc1cc2nccc(Oc3ccc(NC(=O)C4(C(=O)Nc5ccc(F)cc5)CC4)cc3)c2cc1OC	15300 nM (active)	–
